Among the data in PubChem BioAssay (NCATS) are outcome and Potency values, retold here.

Inconclusive results are not listed. The source made the active and inactive calls. Unless noted, the call rests on the fitted dose curve; in most records, active means well fitted curve in the direction sought with a large enough effect; inconclusive means small, poorly fitted or top-dose-only effect, or another doubt; inactive means no such curve, though single readings can be large; an effect the other way counts as inactive or inconclusive.

The target in experiment [1] is alpha-glucosidase (Oryza sativa, rice) (UniProt Q653V4). In words: Counterscreen for Glucocerebrosidase Inhibitors: qHTS Assay for Rice alpha-Glucosidase at pH 5.0 (AID 997). An outline of the steps:
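Rice alpha-glucosidase (4 nM final) with 400 uM 4-methylumbelliferyl-alpha-D-glucopyranoside in citrate buffer pH 5.0, 20 min at room temperature, stopped at pH 10; fluorescence 365/440 nm, compounds 0.7 nM–77 uM, AC50 from Hill fits.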

A short description of experiment [2]: Validation of Assay for Modulators of Lamin A Splicing (AID 1459; active means well fitted curve in the direction sought with a large enough effect in the signal ratio; the % refers to the signal ratio;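 further: cells exposed to compound for two days before reading; ratio rise marks activators and ratio drop marks inhibitors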). An outline of the steps:
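HeLa S3 lamin A-EGFP/DsRed2 stable clone, 600 cells/well, Opti-MEM 2% FBS; compounds by pin tool; 48 hrs, 37 °C/5% CO2; Acumen 488 nm scan, objects 10-100 um; GFP/RFP intensity ratio.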

Experiment [3] addresses DNA repair nuclease/redox regulator APEX1 (Homo sapiens) (UniProt P27695). In words: qHTS Validation Assay for Inhibitors of the Human Apurinic/apyrimidinic Endonuclease 1 (APE1) (AID 1705;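 further: TAMRA fluorescence gain over two minutes as APE1 cuts a quenched THF abasic duplex; series mostly up to about 57 µM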). An outline of the steps: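 qHTS, 1536-well. APE1 + cpd 15 min RT → 50 nM TAMRA/BHQ-2 THF-abasic dsDNA substrate → kinetic fluorescence, 3 reads/60 s; delta(read3−read1) = reaction progress. No-enzyme buffer = negative control.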

For experiment [4], the target named is Endonuclease 4 (Escherichia coli (strain K12)) (UniProt P0A6C1). In words: Counterscreen for APE1 Inhibitors: qHTS Validation Assay for Inhibitors of Endonuclease IV (AID 1708). Summed up: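 E. coli EndoIV at 2 nM final, preincubated 15 min at room temperature with compound, then 50 nM TAMRA/BHQ-2 THF abasic-site duplex added. Buffer: 50 mM Tris-HCl pH 7.5, 50 mM NaCl, 2 mM MgCl2, 1 mM DTT, 0.01% Tween-20. Kinetic fluorescence increase, third minus first read.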

Experiment [5] in a line: qHTS for differential inhibitors of proliferation of Plasmodium falciparum line Dd2 (AID 1882). Further: nearly all actives have a fitted effect of over 65% in size. Further: potency means the concentration at half of the fitted maximal effect. The settings on record: Potency: Plasmodium falciparum Dd2 proliferation inhibition. Summed up:
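Dd2-infected erythrocytes (0.3% parasitemia, 2.5% hematocrit final) incubated with compound 72 h at 37 C, 5% CO2; lysed with saponin/Triton buffer containing SYBR Green I, incubated overnight in the dark, then read by fluorescence (485/535 nm). Normalized to 0.29 uM artemisinin and DMSO.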

Experiment [6] is described as follows: qHTS Assay for Modulators of Human Peripheral Myelin Protein 22 (PMP22) Expression/Activity (AID 1967; active means well fitted curve in the direction sought with a large enough effect in the signal ratio; the % refers to the signal ratio). An outline of the steps: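 Luminescence ratio of Pmp22 promoter-driven green luciferase to EF-alpha-driven red luciferase, in engineered mouse MSC80 Schwann cells, served as read-out. Compounds were incubated 24h; untreated cells defined 0% Activity; curves were classified by r2, magnitude and activity.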

For experiment [7], the target named is ATP-dependent DNA helicase Q1 (Homo sapiens) (UniProt P46063). The experiment can be described thus: qHTS Validation Assay for Inhibitors of RecQ-Like Dna Helicase 1 (RECQ1) (AID 2353). Summed up: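 50 nM RECQ1T1 preincubated 15 min with compound in Tris pH 8.0 buffer with MgCl2, DTT, Tween-20 and 2.5 ug/ml poly(dI-dC); started with 200 nM TAMRA/BHQ-2 forked duplex and 2 mM ATP. Unwinding read as fluorescence (525/598 nm), two reads 2 h apart.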
Sequence of ATP-dependent DNA helicase Q1 (Homo sapiens) (P46063 whole entry, looked up): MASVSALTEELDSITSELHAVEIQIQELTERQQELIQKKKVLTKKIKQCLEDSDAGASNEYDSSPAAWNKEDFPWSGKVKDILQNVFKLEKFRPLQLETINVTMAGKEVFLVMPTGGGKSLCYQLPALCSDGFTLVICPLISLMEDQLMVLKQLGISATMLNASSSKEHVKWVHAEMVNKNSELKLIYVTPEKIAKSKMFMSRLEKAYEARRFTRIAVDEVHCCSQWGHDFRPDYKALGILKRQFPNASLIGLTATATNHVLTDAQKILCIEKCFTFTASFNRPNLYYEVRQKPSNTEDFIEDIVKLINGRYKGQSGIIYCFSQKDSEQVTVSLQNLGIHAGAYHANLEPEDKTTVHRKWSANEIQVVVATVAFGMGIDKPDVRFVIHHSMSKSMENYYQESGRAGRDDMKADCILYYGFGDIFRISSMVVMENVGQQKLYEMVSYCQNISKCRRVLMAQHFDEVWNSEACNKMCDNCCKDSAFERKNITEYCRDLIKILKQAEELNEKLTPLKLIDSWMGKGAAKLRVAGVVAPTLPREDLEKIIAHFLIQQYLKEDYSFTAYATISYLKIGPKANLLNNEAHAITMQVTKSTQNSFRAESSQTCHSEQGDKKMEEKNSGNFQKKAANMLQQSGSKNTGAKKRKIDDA

The target in experiment [8] is RecQ-like DNA helicase BLM (Homo sapiens) (UniProt P54132). In words: qHTS Validation Assay for Inhibitors of Bloom's syndrome helicase (BLM) (AID 2364). Summed up: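 50 nM BLM preincubated 15 min at room temperature with compound in pH 8.0 Tris buffer containing 2.5 ug/ml poly(dI-dC); started with 200 nM TAMRA/BHQ-2 forked duplex and 2 mM ATP (final). Unwinding read as TAMRA fluorescence increase, two reads 2 h apart.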
Sequence of RecQ-like DNA helicase BLM (Homo sapiens) (P54132 whole entry, looked up): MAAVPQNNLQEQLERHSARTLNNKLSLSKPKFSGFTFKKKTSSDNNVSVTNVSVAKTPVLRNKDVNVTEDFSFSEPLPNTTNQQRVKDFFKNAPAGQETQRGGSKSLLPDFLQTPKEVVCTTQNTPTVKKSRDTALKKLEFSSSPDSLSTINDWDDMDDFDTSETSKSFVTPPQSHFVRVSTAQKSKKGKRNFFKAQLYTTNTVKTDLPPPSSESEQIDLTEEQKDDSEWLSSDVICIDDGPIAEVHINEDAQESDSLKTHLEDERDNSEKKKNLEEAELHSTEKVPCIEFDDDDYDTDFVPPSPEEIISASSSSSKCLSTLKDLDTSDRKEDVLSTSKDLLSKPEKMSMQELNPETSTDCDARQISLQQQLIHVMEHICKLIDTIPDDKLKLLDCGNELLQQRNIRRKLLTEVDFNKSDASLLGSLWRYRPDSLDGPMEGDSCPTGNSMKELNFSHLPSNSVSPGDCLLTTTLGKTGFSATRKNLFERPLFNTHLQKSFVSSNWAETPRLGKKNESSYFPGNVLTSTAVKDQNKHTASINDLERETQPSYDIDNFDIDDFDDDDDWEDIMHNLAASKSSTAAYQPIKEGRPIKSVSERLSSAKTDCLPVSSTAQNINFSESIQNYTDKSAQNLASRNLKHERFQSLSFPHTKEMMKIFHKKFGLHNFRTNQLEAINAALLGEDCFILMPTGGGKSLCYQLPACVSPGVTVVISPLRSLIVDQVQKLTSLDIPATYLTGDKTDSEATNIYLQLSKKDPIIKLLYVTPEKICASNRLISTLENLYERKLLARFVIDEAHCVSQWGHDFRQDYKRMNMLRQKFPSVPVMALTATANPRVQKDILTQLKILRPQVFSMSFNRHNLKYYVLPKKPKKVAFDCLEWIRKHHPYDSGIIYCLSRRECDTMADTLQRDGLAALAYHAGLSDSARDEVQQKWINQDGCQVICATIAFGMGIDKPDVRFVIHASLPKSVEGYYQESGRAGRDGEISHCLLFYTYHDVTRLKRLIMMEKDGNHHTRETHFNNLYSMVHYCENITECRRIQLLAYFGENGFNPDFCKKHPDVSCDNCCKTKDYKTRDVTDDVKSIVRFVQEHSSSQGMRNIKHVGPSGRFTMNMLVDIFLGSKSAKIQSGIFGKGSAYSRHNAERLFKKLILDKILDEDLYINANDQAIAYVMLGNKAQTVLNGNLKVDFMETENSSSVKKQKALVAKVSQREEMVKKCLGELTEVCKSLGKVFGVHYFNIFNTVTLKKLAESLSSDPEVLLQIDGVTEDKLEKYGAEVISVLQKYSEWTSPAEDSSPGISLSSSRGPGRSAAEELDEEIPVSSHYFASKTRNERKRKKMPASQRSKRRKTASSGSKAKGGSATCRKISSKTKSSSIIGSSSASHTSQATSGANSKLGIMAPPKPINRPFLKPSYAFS

Experiment [9] can be described thus: Counterscreen for APE1 Inhibitors: Fluorescent Dye Displacement Validation Assay (AID 1707). An outline of the steps: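 Assay buffer: Tris-HCl pH7.5 with 50mM NaCl, 2 mM MgCl2, 0.01% Tween-20. Dye 250 nM, duplex 50 nM final. Readout: decrease in ThO endpoint fluorescence, 480 nm excitation, 540 nm emission.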
Experiment [10] in a line: qHTS for differential inhibitors of proliferation of Plasmodium falciparum line 7G8 (AID 1815).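 Further: parasite growth measured after three days of incubation.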 Further: potency means the concentration at half of the fitted maximal effect.
A short description of experiment [11]: qHTS for differential inhibitors of proliferation of Plasmodium falciparum line GB4 (AID 1816).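 Further: parasite growth measured after 72 h incubation.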 Further: potency means the concentration at half of the fitted maximal effect. The note with it: Potency: Plasmodium falciparum GB4 proliferation inhibition.
The nature of experiment [12]: qHTS for differential inhibitors of proliferation of Plasmodium falciparum line 3D7 (AID 1876). Further: potency means the concentration at half of the fitted maximal effect.
Experiment [13] in a line: qHTS for differential inhibitors of proliferation of Plasmodium falciparum line W2 (AID 1883).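 Further: parasites grown with compound for 72 h before lysis and staining.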 Further: potency means the concentration at half of the fitted maximal effect. The note with it: Potency: Plasmodium falciparum W2 proliferation inhibition.
The nature of experiment [14]: qHTS for differential inhibitors of proliferation of Plasmodium falciparum line HB3 (AID 1886).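 Further: parasites grown with compound for 72 h before SYBR Green readout.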 Further: potency means the concentration at half of the fitted maximal effect. The note with it: Potency: Plasmodium falciparum HB3 proliferation inhibition.
Experiment [15] is described as follows: qHTS for differential inhibitors of proliferation of Plasmodium falciparum line D10 (AID 1877).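 Further: parasites grown with compound for 72 h before DNA staining.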
The target of experiment [16] is Ferritin light chain (Equus caballus) (UniProt P02791). In words: qHTS Validation Assay for Identification of Novel General Anesthetics (AID 2323). Further: series mostly up to about 77 µM. An outline of the steps:
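Fluorescence at 535 nm (excitation 380 nm) reported loss of 1-AMA binding to horse-spleen apoferritin (10 uM) in PBS with 50% saturated 1-aminoanthracene, after 10 min room-temperature incubation with compound; values from Hill fits of normalized response.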

Sequence of Ferritin light chain (Equus caballus) (P02791 2-175 limits assumed): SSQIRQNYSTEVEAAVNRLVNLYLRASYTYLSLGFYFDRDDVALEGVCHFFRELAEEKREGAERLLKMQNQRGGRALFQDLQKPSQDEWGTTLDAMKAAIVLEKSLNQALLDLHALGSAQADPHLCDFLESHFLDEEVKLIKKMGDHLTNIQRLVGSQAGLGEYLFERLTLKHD
Sequence of DNA repair nuclease/redox regulator APEX1 (Homo sapiens) (P27695 whole entry, looked up): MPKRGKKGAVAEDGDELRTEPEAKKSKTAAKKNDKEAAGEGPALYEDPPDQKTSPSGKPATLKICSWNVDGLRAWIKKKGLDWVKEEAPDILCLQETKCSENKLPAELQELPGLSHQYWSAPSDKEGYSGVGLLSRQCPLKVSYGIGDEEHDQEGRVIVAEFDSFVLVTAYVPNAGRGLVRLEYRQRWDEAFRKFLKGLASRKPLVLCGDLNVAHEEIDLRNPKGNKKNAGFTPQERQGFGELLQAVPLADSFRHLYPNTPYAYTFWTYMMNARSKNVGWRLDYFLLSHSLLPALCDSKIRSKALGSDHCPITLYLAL

Regarding `Cn1c(=O)c2[nH]c(-c3ccc(S(=O)(=O)O)cc3)nc2n(C)c1=O`, the compound was classed as inactive in experiment [1], in [2] and in experiment [6]. The Potency entry in [3], in experiment [4], in experiment [5], in experiment [7] and in [8] was “inactive” in each case.
For the compound `N#C/C(=C\c1ccc(O)c(O)c1)C(=O)NCCc1ccccc1`, the result in experiment [1] and in experiment [2] was inactive. The Potency entry in [9], in experiment [4] and in experiment [7] was “inactive” each time. The Potency is 8.91 µM (active) in experiment [10]; 10 µM (active) in experiment [11]; 11.2 µM (active) in experiment [12]; 11.2 µM (active) in [5]; 10 µM (active) in [13]; 11.2 µM (active) in experiment [14].
As to `Nc1ccc(-c2ccc3ccccc3n2)cc1`, the call in experiment [1] and in [2] was inactive. Further, the Potency entry in experiment [3], in experiment [9], in experiment [15], in experiment [5], in experiment [16] and in [7] was “inactive” each time.
Take `OC1(c2ccc(Cl)cc2)CCN(Cc2c[nH]c3ccccc23)CC1`: the compound was classed as inactive in [1] and in experiment [2]. Also, the Potency result in experiment [3], in [9], in experiment [16], in [7] and in experiment [8] was “inactive” each time.
For `Cc1ccc2c(c1)C(N1CCN(C)CC1)=Nc1cccnc1N2`, the compound was called inactive in experiment [1], in experiment [2] and in [6]. Further, the Potency result in [3], in experiment [9], in experiment [14], in [16] and in experiment [7] was “inactive” in each case. In addition, the Potency in experiment [13] was 7.08 µM (active).
On to `O=C1C2C=CC=CC2=NC(=S)N1CCN1CCC(=C(c2ccc(F)cc2)c2ccc(F)cc2)CC1` (stereo not drawn), for which the compound was called inactive in experiment [2]. In addition, the Potency result in experiment [9], in experiment [15], in experiment [5], in experiment [16] and in experiment [7] was “inactive” in each case. The Potency was 8.91 µM (active) in experiment [10] and 10 µM (active) in experiment [13].
With `CCCn1c(=O)c2[nH]c(-c3ccc(S(=O)(=O)O)cc3)nc2n(CCC)c1=O`, the compound was called inactive in experiment [1], in [2] and in [6]. In addition, the Potency entry in [3], in experiment [4], in experiment [10], in experiment [12], in experiment [15] and in [5] was “inactive” throughout. The Potency result in experiment [7] and in [8] was “inactive” each time.
Regarding `Nc1ccc(CCNc2ncnc3c2ncn3C2OC(CO)C(O)C2O)cc1` (stereo not drawn), the outcome in experiment [2] and in experiment [6] was inactive. For the same compound, the Potency result in [9], in experiment [4], in [5], in [14], in [16] and in experiment [7] was “inactive” in each case.
On to `O=C(OCCN1CCOCC1)C1(c2ccccc2)CCCCC1`, for which the result in experiment [1], in [2] and in [6] was inactive. Also, the Potency result in experiment [3], in experiment [9], in [16], in experiment [7] and in experiment [8] was “inactive” throughout. For the same compound, the Potency was 10 µM (active) in [11] and 4.47 µM (active) in [13].
Take `CCN(CC)CCOC(=O)c1cc(Cl)c(N)cc1OC`: the compound was classed as inactive in experiment [1], in experiment [2] and in [6]. In addition, the Potency result in experiment [3], in [4], in experiment [10], in experiment [11], in experiment [12] and in experiment [15] was “inactive” throughout. Further, the Potency entry in [5], in experiment [13], in [14] and in experiment [7] was “inactive” each time.
